Measured values: the supplement of paper PMC11732987, “Enantioselective OTUD7B fragment discovery through chemoproteomics screening and high-throughput optimisation” (Communications Chemistry, 2025)

What was measured:
Assay in all cases: log2 ratio of Biotin-Ahx-Ub-VS probe labelling (fragment/DMSO); higher = less target engagement (more negative = stronger competition), active = hit call of the paper (q ≤ 0.05, log2 ratio ≤ -1)
Settings in all cases: compound concentration: 200 uM; treatment time: 3 h
OTUD6B = target: T1, OTUD6B (UniProt Q8N6M0)
T1 sequence (whole entry): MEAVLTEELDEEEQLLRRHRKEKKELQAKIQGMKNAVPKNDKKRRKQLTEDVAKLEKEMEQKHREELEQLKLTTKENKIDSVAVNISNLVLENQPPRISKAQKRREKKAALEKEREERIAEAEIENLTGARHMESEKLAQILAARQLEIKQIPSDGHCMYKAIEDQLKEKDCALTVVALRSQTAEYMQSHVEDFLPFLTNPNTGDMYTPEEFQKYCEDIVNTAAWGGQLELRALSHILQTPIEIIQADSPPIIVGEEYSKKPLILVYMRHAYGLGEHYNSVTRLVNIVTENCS
Outline: (§1)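 HEK293T lysate (495 µg per sample, in Tris/CHAPS/IGEPAL buffer with protease inhibitors) was treated in triplicate with fragment at 200 µM or with DMSO for 3 h. It was then treated with Biotin-Ahx-Ub-VS (0.5 µM final) for 1 h. Labelled DUBs were NeutrAvidin-enriched, digested with LysC and trypsin, and run by diaPASEF LC-MS/MS. Spectronaut label-free quantities were global-median-normalised. Values are average log2 ratios fragment/DMSO by unpaired t-test, using proteins with ≥2 unique peptides.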

OTUD7B = target: T2, OTUD7B (UniProt Q6GQQ9)
T2 sequence (whole entry): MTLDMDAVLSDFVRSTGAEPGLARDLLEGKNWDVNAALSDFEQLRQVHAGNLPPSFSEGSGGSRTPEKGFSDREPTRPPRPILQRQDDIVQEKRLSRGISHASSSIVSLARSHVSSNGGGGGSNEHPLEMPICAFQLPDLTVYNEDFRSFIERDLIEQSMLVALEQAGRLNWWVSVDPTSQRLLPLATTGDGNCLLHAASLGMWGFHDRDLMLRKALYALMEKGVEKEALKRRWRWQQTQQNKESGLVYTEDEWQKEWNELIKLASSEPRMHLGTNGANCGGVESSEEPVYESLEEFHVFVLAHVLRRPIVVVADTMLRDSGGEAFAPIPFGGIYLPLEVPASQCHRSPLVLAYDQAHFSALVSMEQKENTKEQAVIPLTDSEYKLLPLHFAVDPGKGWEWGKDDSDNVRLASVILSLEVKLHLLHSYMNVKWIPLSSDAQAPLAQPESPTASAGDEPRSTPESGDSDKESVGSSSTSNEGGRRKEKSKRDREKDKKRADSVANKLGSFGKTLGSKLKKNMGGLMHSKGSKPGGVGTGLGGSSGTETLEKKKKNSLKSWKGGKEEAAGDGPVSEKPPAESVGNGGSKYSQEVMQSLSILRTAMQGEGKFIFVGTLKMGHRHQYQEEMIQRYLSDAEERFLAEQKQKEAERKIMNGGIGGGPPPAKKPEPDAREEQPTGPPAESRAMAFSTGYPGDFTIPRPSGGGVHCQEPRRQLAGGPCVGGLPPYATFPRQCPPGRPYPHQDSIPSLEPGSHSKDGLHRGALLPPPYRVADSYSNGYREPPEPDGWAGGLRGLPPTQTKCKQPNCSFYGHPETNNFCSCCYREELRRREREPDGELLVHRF
Outline: as §1

PRPF8 = PRPF8 (UniProt Q6P2Q9)
Outline: as §1

PSMD7 = target: T3, PSMD7 (UniProt P51665)
T3 sequence (whole entry): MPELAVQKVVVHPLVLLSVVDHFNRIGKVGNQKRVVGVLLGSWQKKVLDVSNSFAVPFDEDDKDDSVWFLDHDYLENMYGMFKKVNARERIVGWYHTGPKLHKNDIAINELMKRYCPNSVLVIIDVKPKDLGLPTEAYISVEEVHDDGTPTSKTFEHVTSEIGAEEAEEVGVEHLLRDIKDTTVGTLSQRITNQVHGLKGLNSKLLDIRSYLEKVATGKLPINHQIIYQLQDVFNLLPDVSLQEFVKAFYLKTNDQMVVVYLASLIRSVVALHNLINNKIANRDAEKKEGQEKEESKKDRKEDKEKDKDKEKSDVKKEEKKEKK
Outline: as §1

UCHL1 = UCHL1 (UniProt P09936)
UCHL1, sequence (P09936 whole entry, looked up): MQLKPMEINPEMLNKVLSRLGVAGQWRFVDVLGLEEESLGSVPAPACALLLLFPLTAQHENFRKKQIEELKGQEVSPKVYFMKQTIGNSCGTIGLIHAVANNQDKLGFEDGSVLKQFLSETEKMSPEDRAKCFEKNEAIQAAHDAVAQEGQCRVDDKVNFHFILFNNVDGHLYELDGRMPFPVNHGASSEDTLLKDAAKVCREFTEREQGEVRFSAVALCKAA
Outline: as §1

UCHL3 = target: T4, UCHL3 (UniProt P15374)
T4 sequence (whole entry): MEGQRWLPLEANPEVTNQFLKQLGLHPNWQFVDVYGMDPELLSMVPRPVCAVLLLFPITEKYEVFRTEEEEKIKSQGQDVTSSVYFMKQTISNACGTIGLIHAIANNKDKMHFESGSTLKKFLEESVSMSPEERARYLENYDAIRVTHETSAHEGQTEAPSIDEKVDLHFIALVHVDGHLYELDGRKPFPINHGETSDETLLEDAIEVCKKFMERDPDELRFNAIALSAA
Outline: as §1

UCHL5 = target: T5, UCHL5 (UniProt Q9Y5K5)
T5 sequence (whole entry): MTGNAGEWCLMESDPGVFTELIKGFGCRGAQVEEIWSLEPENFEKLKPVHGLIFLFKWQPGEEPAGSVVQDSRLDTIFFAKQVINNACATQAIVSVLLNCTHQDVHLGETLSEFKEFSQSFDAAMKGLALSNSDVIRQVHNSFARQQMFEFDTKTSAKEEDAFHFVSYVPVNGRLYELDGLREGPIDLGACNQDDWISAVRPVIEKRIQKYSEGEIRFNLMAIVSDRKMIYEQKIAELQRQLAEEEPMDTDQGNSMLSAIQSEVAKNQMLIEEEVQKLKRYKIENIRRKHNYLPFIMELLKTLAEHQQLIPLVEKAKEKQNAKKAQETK
Outline: as §1

USP10 = USP10 (UniProt Q14694)
USP10, sequence (Q14694 whole entry): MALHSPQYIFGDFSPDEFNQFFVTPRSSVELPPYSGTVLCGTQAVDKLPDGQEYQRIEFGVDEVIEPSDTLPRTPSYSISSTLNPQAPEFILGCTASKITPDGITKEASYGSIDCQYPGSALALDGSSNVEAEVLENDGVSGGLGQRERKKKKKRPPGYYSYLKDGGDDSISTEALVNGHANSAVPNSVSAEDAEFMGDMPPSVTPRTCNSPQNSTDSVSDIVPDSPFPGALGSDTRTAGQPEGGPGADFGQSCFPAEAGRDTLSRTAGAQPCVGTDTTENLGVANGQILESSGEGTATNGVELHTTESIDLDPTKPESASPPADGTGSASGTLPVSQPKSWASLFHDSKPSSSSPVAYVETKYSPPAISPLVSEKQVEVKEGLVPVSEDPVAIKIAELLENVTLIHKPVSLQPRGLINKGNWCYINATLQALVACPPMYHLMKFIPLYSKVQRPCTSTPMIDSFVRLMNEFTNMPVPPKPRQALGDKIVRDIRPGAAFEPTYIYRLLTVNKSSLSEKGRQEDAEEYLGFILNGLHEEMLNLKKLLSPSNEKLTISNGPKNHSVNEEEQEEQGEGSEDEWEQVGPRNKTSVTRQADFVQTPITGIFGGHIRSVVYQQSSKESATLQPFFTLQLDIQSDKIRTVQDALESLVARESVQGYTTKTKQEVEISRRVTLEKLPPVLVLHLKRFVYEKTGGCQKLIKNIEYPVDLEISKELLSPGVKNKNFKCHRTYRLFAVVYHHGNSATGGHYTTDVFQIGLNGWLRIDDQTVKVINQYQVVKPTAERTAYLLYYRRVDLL
Outline: as §1

USP15 = target: T6, USP15 (UniProt Q9Y4E8)
T6 sequence (whole entry): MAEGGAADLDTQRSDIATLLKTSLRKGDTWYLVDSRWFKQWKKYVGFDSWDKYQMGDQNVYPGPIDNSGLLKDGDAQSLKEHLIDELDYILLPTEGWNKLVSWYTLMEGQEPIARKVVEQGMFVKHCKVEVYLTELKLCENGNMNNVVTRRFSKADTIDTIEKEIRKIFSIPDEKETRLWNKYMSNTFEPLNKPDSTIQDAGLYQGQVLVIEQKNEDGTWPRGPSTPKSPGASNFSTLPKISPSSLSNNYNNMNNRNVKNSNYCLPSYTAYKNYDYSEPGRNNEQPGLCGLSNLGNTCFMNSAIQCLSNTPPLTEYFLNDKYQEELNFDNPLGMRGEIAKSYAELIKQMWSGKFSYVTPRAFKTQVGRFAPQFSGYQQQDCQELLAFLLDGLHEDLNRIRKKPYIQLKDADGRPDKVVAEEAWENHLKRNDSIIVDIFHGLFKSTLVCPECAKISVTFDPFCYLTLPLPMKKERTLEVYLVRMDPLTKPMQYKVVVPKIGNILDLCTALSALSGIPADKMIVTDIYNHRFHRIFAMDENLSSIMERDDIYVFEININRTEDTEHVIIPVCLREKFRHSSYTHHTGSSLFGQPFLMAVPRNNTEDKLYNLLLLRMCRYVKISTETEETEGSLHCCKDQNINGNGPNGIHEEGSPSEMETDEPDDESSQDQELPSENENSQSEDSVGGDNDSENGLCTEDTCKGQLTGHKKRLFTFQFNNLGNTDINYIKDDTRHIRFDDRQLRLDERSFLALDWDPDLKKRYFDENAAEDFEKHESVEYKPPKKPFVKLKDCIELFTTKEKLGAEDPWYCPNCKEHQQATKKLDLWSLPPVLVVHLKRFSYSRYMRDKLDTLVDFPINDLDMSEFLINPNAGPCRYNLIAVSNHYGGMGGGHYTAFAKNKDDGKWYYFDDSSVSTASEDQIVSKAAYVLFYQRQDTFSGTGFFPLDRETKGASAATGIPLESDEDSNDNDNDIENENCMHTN
Outline: as §1

USP16 = USP16 (UniProt Q9Y5T5)
USP16, sequence (Q9Y5T5 whole entry, looked up): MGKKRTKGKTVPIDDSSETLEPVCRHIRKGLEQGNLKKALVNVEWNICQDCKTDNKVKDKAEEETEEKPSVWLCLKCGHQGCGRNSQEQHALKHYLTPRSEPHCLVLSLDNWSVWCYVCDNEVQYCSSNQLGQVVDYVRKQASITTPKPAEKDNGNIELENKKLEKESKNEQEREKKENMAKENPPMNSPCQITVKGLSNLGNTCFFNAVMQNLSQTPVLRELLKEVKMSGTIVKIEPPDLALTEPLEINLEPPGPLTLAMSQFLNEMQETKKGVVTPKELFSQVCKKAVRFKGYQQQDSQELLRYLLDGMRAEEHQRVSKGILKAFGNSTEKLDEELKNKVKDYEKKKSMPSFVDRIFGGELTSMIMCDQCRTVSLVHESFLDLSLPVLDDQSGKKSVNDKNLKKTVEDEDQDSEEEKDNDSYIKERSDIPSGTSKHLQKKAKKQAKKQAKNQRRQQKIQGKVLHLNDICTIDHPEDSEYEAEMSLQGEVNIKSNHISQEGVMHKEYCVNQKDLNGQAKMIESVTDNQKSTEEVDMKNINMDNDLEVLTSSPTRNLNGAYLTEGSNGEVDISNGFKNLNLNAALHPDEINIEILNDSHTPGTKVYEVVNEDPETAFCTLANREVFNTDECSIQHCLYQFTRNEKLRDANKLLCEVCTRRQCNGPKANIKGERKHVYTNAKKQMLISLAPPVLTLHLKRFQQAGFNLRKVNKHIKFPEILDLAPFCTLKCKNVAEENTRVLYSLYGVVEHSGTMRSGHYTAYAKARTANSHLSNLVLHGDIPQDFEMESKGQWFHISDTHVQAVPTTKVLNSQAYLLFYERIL
Outline: as §1

Measured: log2 ratio of Biotin-Ahx-Ub-VS probe labelling

CCN(C(=O)CCl)C1CCS(=O)(=O)C1 (stereo not given)
inactive: OTUD6B -0.144 | OTUD7B -0.284 | PRPF8 -0.167 | PSMD7 -0.00588 | UCHL3 0.365 | UCHL5 -0.0522 | USP10 -0.169 | USP15 -0.218 | USP16 -0.707
active: UCHL1 -1.26
